Measurements reported in PubChem BioAssay (NCI).
About 79,000 compounds went through this panel and 15% of them were active in at least one assay; those are over-represented in the sample as a whole. Calls of active or inactive are those of the source. Rule as the data show it: active = growth inhibition above about 70%; inactive = the rest.

How the values were obtained:
[1] = NCI Yeast Anticancer Drug Screen. Data for the rad50 strain (AID 155);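 also: 0% = growth of vehicle-only cultures of the same strain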; settings: S. cerevisiae rad50 strain growth inhibition; at 50.0 µM; stronger effect = higher value
Summary of the method: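 DNA repair mutant yeast, compound exposure, growth read-out; inhibition is taken relative to vehicle.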

[2] = NCI Yeast Anticancer Drug Screen. Data for the mec2-1 strain (AID 157); settings: S. cerevisiae mec2-1 strain, at 50.0 µM, stronger effect = higher value
Summary of the method: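 Using mec2-1 yeast: add compound, measure growth, express inhibition versus vehicle-treated cultures.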

[3] = NCI Yeast Anticancer Drug Screen. Data for the sgs1 mgt1 strain (AID 161);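 also: 0% = growth of cultures given vehicle only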; settings: S. cerevisiae sgs1 mgt1 strain, at 50.0 µM, stronger effect = higher value
Summary of the method: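 Growth of a repair-deficient yeast mutant was monitored after compound treatment and expressed as inhibition relative to vehicle-treated cultures.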

[4] = NCI Yeast Anticancer Drug Screen. Data for the cln2 rad14 strain (AID 165);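 also: 0% = growth equal to vehicle treated cultures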; settings: S. cerevisiae cln2 rad14 strain, at 50.0 µM, stronger effect = higher value
Summary of the method: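 Yeast strain cln2 rad14, bearing defects in cell cycle control and DNA repair, serves as the test system; values reflect growth inhibition compared with vehicle.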

[5] = NCI Yeast Anticancer Drug Screen. Data for the bub3 strain (AID 167); settings: S. cerevisiae bub3 mutant strain, at 50.0 µM, stronger effect = higher value
Summary of the method: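 In this screen, a yeast mutant lacking normal mitotic checkpoint function is challenged with compound. Relative growth versus vehicle gives the inhibition value.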

[6] = NCI Yeast Anticancer Drug Screen. Data for the mlh1 rad18 strain (AID 175); settings: S. cerevisiae mlh1 rad18 strain growth inhibition; at 50.0 µM; stronger effect = higher value
Summary of the method: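 Steps: expose repair-defective yeast to compound; measure growth; express inhibition against vehicle-treated controls.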

Measured: growth inhibition

CNC(=O)c1ccccc1C(=O)c1ccccc1OC
inactive: [1] 7.5% | [2] -11.7% | [3] -3.05% | [4] -25.1% | [5] 17.4% | [6] 2.15%

CC1(C)OC(=O)N=C1c1cccc(Cl)c1
inactive: [1] -12.3% | [2] -17.8% | [3] -15.9% | [4] -5.9% | [5] 4.25% | [6] -3.7%

CCCCOC(=O)Nc1ccccc1OCC
inactive: [1] 6.7% | [2] -19.8% | [3] -0.35% | [4] -48.4% | [5] -20.5% | [6] -11.2%

CCCCn1c(=S)sc2ccccc21
inactive: [1] 15.2% | [2] 4.45% | [3] 20.8% | [4] -50.5% | [5] 21.7% | [6] 22.4%

O=[N+]([O-])c1cc(Br)cc2c1nc(NCCO)c1ccccc12
active: [1] 90.8% | [2] 79.5% | [3] 96.8% | [4] 88.2% | [5] 86.8% | [6] 97%

NC(CC(=O)O)c1ccc(Cl)cc1 (stereo not given)
inactive: [1] -22.5% | [2] -23.3% | [3] -14.4% | [4] -8.3% | [5] 0.3% | [6] 7%

C#CC(OC(C)=O)C1OC(n2cnc3c(Cl)nc(Cl)nc32)C(OC(C)=O)C1OC(C)=O (stereo not given)
inactive: [1] 37.5% | [2] 2.45% | [3] 21.2% | [4] 17.9% | [5] 10.8% | [6] 24.4%

O=C1NC(=O)/C(=C\c2cccc(Br)c2)N1
inactive: [1] -7.95% | [2] 4.15% | [3] -12.1% | [4] 6.8% | [5] 24.5% | [6] 8.85%

C=CC1OCC2(CO1)COC(C=C)OC2 (stereo not given)
inactive: [1] 12.4% | [2] -11.7% | [3] 2.4% | [4] -7.55% | [5] -12.4% | [6] 2.75%

Cc1c(C)c(C)c(Br)c(C)c1C
inactive: [1] -6.7% | [2] -5.05% | [3] -14% | [4] -17.6% | [5] 1.15% | [6] 0.65%

O=[N+]([O-])c1ccc(OP(=O)(O)O)cc1
inactive: [1] -5.9% | [2] 13.3% | [3] -9.85% | [4] 20.2% | [5] 8.95% | [6] -10.2%

C1CSCCSCCSCCSC1
inactive: [1] -8.05% | [2] -24.4% | [3] -13.7% | [4] -18.3% | [5] 31.9% | [6] -25.4%

Cc1cc(C)cc(C(=O)OC2CCCC2)c1
inactive: [1] 1.2% | [2] 0.35% | [3] -3.85% | [4] 4.5% | [5] -5.2% | [6] 22.9%

CCOC(=O)CCCNc1cc(OC)cc2cccnc12
inactive: [1] -7.4% | [2] -23.9% | [3] -2.6% | [4] -48.8% | [5] 19.8% | [6] -8.7%

CSc1nc2cc(S(=O)(=O)N3CCCCC3)ccc2s1
inactive: [1] -34.5% | [2] -21.8% | [3] -25.5% | [4] -52.6% | [5] -89.3% | [6] -7%

C=CCCCCC1CCC2CCC(CCCCC=C)N12 (stereo not given)
inactive: [1] 40.8% | [2] 28.4% | [3] 38.6% | [4] 42.5% | [5] 49.4% | [6] 35.9%

CCCCCSc1nc2c([nH]1)c(=O)n(C)c(=S)n2C
inactive: [1] 14.5% | [2] -6.35% | [3] 1.95% | [4] -8.8% | [5] 0.6% | [6] -15.6%

COc1ccc(CSc2n[nH]c(=O)[nH]c2=S)cc1
inactive: [1] 14.8% | [2] -4.45% | [3] -10.4% | [4] -12.1% | [5] 4.7% | [6] 38.4%

Cc1ccc(S(=O)(=O)N2CN(S(=O)(=O)c3ccc(C)cc3)CN(S(=O)(=O)c3ccc(C)cc3)C2)cc1
inactive: [1] -29.4% | [2] -32.2% | [3] -22.8% | [4] -6.9% | [5] -40.3% | [6] -24.8%

CCCCCCCCCCCCCCCCCCCCCCCCSC(=N)N
inactive: [1] 10.6% | [2] 0.15% | [3] 16.5% | [4] 26.4% | [5] -6.15% | [6] 12.9%

CCOc1ccc(N=C2C=C(Nc3ccc(OCC)cc3)C(=Nc3ccc(OCC)cc3)C=C2Nc2ccc(OCC)cc2)cc1
inactive: [1] -17.7% | [2] -14.5% | [3] -24.2% | [4] -18.4% | [5] 2.35% | [6] -24.5%

[N-]=[N+]=NC(c1ccccc1)S(=O)c1ccccc1 (stereo not given)
inactive: [4] 48%
active: [1] 98.1% | [2] 98.5% | [3] 95.8% | [5] 96.3% | [6] 91%

CCCCN(CCCC)C(C)=O
inactive: [1] -45.1% | [2] -4.85% | [3] 17.1% | [4] -35% | [5] 5.15% | [6] -8.2%

C=C(C)COc1ccc(C)cc1Br
inactive: [1] -4.05% | [2] -4.05% | [3] 0% | [4] -51.8% | [5] 7.1% | [6] -13%

Cc1ccc(C)c(NS(=O)(=O)c2ccc(Cl)c([N+](=O)[O-])c2)c1
active: [1] 97.1% | [2] 98.2% | [3] 97.8% | [4] 96.8% | [5] 97.9% | [6] 98%

O/N=C/c1ccc(Cc2ccccc2)o1
inactive: [1] 15.7% | [2] 19.6% | [3] 11.2% | [4] -18.8% | [5] -11.3% | [6] 25.9%

CCCCOC(=O)/C(=C\c1ccc(OC(C)=O)c(OC)c1)NC(=O)c1ccccc1
inactive: [1] 4.7% | [2] 7.6% | [3] -1.5% | [4] -10.3% | [5] 14.9% | [6] -6.35%

CC(C)(C)C(=O)CC(=O)C(F)(F)C(F)(F)C(F)(F)F.CC(C)(C)C(=O)CC(=O)C(F)(F)C(F)(F)C(F)(F)F.CC(C)(C)C(=O)CC(=O)C(F)(F)C(F)(F)C(F)(F)F.[Eu]
inactive: [1] 9.65% | [2] 39.4% | [3] 21.2% | [4] 39.5% | [5] 39.8% | [6] -1.2%

C[n+]1ccc2ccccc2c1C#N
inactive: [1] 2.55% | [2] 10.6% | [3] -3.75% | [4] -0.35% | [5] 0.35% | [6] 14.9%

CCCCC1=C(C)CCC1=O
inactive: [1] 17.9% | [2] 8.9% | [3] 8.7% | [4] 6.55% | [5] 2.85% | [6] 4.85%

Oc1ccc2ccccc2c1C=NCc1c(O)ccc2ccccc12
inactive: [1] 3.5% | [2] -1.7% | [3] -11.2% | [4] -39.2% | [5] -43.6% | [6] 8.75%

CC(C)C1CC(C(C)C)C(O)C(C(C)C)C1 (stereo not given)
inactive: [1] 11.8% | [2] 1.55% | [3] 6.6% | [4] -5.9% | [5] 5.45% | [6] 15.7%

CN(C)c1ccc(/C=C/c2ccnc3ccc(Br)cc23)cc1
inactive: [1] 26.9% | [2] 14.9% | [3] 27.4% | [4] 14.9% | [5] 8.1% | [6] 9.35%

CCCCN(CCCC)CC(O)c1cccc2c1cc(Cl)c1ccccc12 (stereo not given)
active: [1] 99.2% | [2] 99.6% | [3] 99.5% | [4] 98.5% | [5] 98.5% | [6] 99.3%

O=C(OCC1OC(c2ccccc2)OC2C(COC(=O)c3ccccc3)OC(c3ccccc3)OC12)c1ccccc1 (stereo not given)
inactive: [1] 4.4% | [2] 6.1% | [3] -0.6% | [4] 6.7% | [5] 12.4% | [6] 14.1%

CCCCC#CCN(CCCC)CCCC
inactive: [1] -19.6% | [2] 1% | [3] -2.55% | [4] 13.3% | [5] 11.3% | [6] -29%

C/C(CC(=O)Nc1ccc(C)cc1)=N\NC(N)=S
inactive: [1] -13.5% | [2] -7.7% | [3] 3.45% | [4] 8.3% | [5] -1% | [6] -19.6%

CCCCCC(CN(C)C)C(=O)CC(SCC)c1ccc(Cl)c(Cl)c1 (stereo not given)
active: [1] 99.5% | [2] 99.5% | [3] 99.5% | [4] 99.5% | [5] 99.2% | [6] 99.3%

COc1nc(N=P(c2ccccc2)(c2ccccc2)c2ccccc2)cc(=O)[nH]1
inactive: [1] 4.3% | [2] 1.6% | [3] 26.9% | [4] 27.7% | [5] 21.9% | [6] 4.65%

COC(=O)C1=C(C)C=C(N2CCOCC2)C(C(=O)OC)C1c1ccccc1 (stereo not given)
inactive: [1] -0.85% | [2] -16.2% | [3] -11.4% | [4] -3.1% | [5] -1.55% | [6] 9%
